# According to ChEMBL document CHEMBL3433997, “St. Jude Leishmania screening dataset” (2016):
# Biological target: Glucose transporter (Leishmania mexicana) (UniProt O61059)
# Assay: ST_JUDE_LEISH: Cytotoxicity at 2uM final concentration against transgenic Leishmania Mexicana promastigotes LmGT2 that are glucose transport deficient and complemented with the L. Mexicana glucose transporter 2. Activity is measured by DNA content using SYBR green in vitro
# Format: functional
row,Compound,inhibition
1,O=C(Cc1cccc(Cl)c1)Nc1cccc(-c2c[nH]c3nc(Nc4cccc(O)c4)ncc23)c1,-0.68%
2,COc1ccccc1-c1cccc2c(NC(=O)Nc3ccc4nccc(N5CCN(C)CC5)c4c3)ccnc12,2.18%
3,Cn1nccc1C(=O)NCCNCc1ccc(-c2cccc(-c3nc4cc(C(F)(F)F)ccc4[nH]3)c2)cc1,2.51%
4,Cc1ccc(NC(=O)c2cc(Br)cc(N3CCCN(C)CC3)c2)cc1F,-1.29%
5,N=C(N)Nc1cccc(NC(=O)Nc2cccc(NC(=N)N)c2)c1,3.86%
6,Clc1cc(Br)ccc1-c1ccc(CNCC2CCNCC2)o1,1.69%
7,Cc1ccc(Nc2nc(N)c3ccccc3n2)cc1,4.74%
8,Brc1ccc(Nc2ccnc3cc(-c4nccs4)ccc23)cc1Oc1ccnc2cc(-c3nccs3)ccc12,-0.86%
9,COc1ccc(Nc2ncc3c(-c4cccc(NC(=O)c5ccc(N)cc5)c4)c[nH]c3n2)cc1OC,7.97%
10,COc1ccc2[nH]ccc(=NN=CC=Cc3ccccc3)c2c1,-3.26%
11,Cc1cc(=O)c(-c2ccc(Oc3ccc(OC(F)(F)F)cc3)cc2)c(C)[nH]1,-1.38%
12,CC(C)(C)c1ccc(NC(=O)c2ccc(CN3CCCN(Cc4cccc(C#N)c4)CC3)cc2)cc1,4.99%
13,COc1cccc(C(=O)NC(c2ccc(Cl)cc2Cl)c2cc(Cl)c3cccnc3c2O)c1 (stereo not given),1.53%
14,N#Cc1ccccc1C(=O)N(Cc1cncn1Cc1cccc(F)c1)CC1CC1,8.88%
15,CN1CCC(C(=O)N(Cc2ccc(-c3ccc(CNCCc4ccc(S(C)(=O)=O)cc4)cn3)cc2)C2Cc3ccccc3C2)CC1,-0.85%
16,CN(C)c1ccc2c(c1)Sc1cc(N(C)C)ccc1N2C(=O)c1cccc(C(=O)O)c1,7.43%
17,COc1cc2nc(N(C)C)nc(Nc3ccc4c(cnn4Cc4ccccc4)c3)c2cc1OC,2.85%
18,COc1ccc(-c2cccc(NC(=O)c3ccc(F)cc3)c2)cc1CN1CCCN(C)CC1,7.43%
19,CC1CN(c2cnn(Cc3cccc(NC(=O)Nc4ccc(F)cc4[N+](=O)[O-])c3)c(=O)c2Cl)CC(C)N1 (stereo not given),-0.22%
20,Clc1cc(Nc2ncnc3sc(C#C[C@H]4CCCN4)cc23)ccc1OCc1cccnc1Cl,3.35%

row,Compound,inhibition
1,CCN(c1ccc(O)c(CN2CCCCC2)c1)c1ccc([N+](=O)[O-])cn1,0.72%
2,O=C(c1cccc(-c2ccc(-c3nc4cc(C(F)(F)F)ccc4[nH]3)cc2)c1)N1CCCCC1CN1CCC(O)C1 (stereo not given),2.26%
3,CC(C(=O)Nc1ccc(Br)cc1Br)N1CCN(C(=O)c2ccco2)CC1 (stereo not given),1.86%
4,O=C(O)/C=C/c1cccc(F)c1F,2.66%
5,O=C(Nc1ccc(-c2ccccc2)c(OCCN2CCNCC2)c1)c1ccc(-c2ccc(Cl)cc2)cc1,3.11%
6,COc1cc2c(cc1OC)CN(CCc1ccc(NC(=O)c3cc4cc(OC(F)(F)F)ccc4[nH]3)cc1)CC2,1.17%
7,CC(=O)N1N=C(c2ccccc2)Sc2c1nc(-c1ccc(Cl)cc1)n2C(C)=O,3.09%
8,CC(=O)N(C)c1cccc(C(=O)Nc2ccc(-c3cccc(-c4nc5cccc(C)c5[nH]4)c3)cc2)c1,-8.47%
9,CC(C)c1ccc(CN2CCC(CNC(=O)c3cc(-c4ccccc4F)cs3)C2)cc1 (stereo not given),8.4%
10,CC(CNc1nc(NCC(c2ccccc2)c2ccccc2)c2nc[nH]c2n1)c1ccccc1 (stereo not given),3.73%
11,COc1ccc(CNC2CCN(C)CC2)cc1-c1ccc(S(=O)(=O)NCCc2ccccn2)c(C)c1,1.53%
12,CCOc1cc(C)ccc1NC1CCN(CCCCNC(=O)c2ccc(NC(=O)c3ccc(Cl)cc3)cc2)CC1,1.89%
13,Oc1ccc2[nH]cc(C3CCN(CCCCCCCCCN4CCC(c5c[nH]c6ccc(O)cc56)CC4)CC3)c2c1,-1.9%
14,Cc1nc(-c2cccc(NCc3ccccc3)c2)[nH]c1C,1.13%
15,O=C(NC1CC1)c1ccc(N2CCC(Cc3ccccc3)CC2)nc1,-1.16%
16,CCOc1ccc2nc3cc([N+](=O)[O-])ccc3c(N)c2c1,2.01%
17,CCOc1ccc(OCC)c(N2CCN(CCCCNC(=O)c3ccc(NC(=O)c4ccc(Cl)cc4)cc3)CC2)c1,3.45%
18,O=[N+]([O-])c1cccc(/C=N/Nc2ccnc3cc(F)ccc23)c1,1.01%
19,CCCCOc1c(CNCCCCCCNCc2ccc3ccccc3c2OCCCC)ccc2ccccc12,85.2%
20,CCC(CN1C(=N)NC(c2ccccc2)(c2ccccc2)C1=O)c1ccccc1 (stereo not given),0.9%
